According to PubChem BioAssay AID1159580 (chemical genetic matrix, 2015):
Screen size: about 5,500 compounds; about 2,000 (36%) were called active. Not shown: some 18% with an inconclusive outcome. This is one part of the list. Unmarked numbers belong to inactive results. Rule as the data show it: active = normalized growth mostly below about 0.91 (no sharp cut-off); inconclusive = no clear call, values can overlap the other calls; inactive = mostly above about 0.92.

Test: chemical genetic growth profiling, strain panel (AID 1159580);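 also: tested at 20 µM; growth read once vehicle control cultures reached saturation at 30 °C; 1 = growth at the plate median or of vehicle wells; lower values mean less growth of the strain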
Details: S. cerevisiae deletion strains, growth OD
[1] = locus YAL013W, strain DEP1, hits give low values
[2] = locus YBR229C, strain ROT2, hits give low values
[3] = locus YDL101C, strain DUN1, hits give low values
[4] = locus YDR150W, strain NUM1, hits give low values
[5] = locus YEL061C, strain CIN8, hits give low values
[6] = locus YGR078C, strain PAC10, hits give low values
[7] = locus YGR229C, strain SMI1, hits give low values
[8] = locus YHR030C, strain SLT2, hits give low values
[9] = locus YHR087W, strain rtc3, hits give low values
[10] = locus YJR043C, strain POL32, hits give low values
[11] = locus YJR075W, strain HOC1, hits give low values
[12] = locus YKL190W, strain CNB1, hits give low values
[13] = locus YLR039C, strain RIC1, hits give low values
[14] = locus YLR058C, strain SHM2 (second series), hits give low values
[15] = locus YLR085C, strain ARP6, hits give low values
[16] = locus YLR262C, strain YPT6, hits give low values
[17] = locus YML094W, strain GIM5, hits give low values
[18] = locus YMR219W, strain ESC1, hits give low values
[19] = locus YMR263W, strain SAP30, hits give low values
[20] = locus YMR307W, strain GAS1, hits give low values
[21] = locus YNL153C, strain GIM3, hits give low values
[22] = locus YNL298W, strain CLA4 (second series), hits give low values
[23] = locus YNL322C, strain KRE1, hits give low values
[24] = locus YNR030W, strain Alg12, hits give low values
[25] = locus YPL055C, strain LGE1, hits give low values
[26] = locus YPL241C, strain CIN2, hits give low values
[27] = locus YPR135W, strain CTF4, hits give low values
[28] = locus YAL040C, strain CLN3, hits give low values
[29] = locus YCL061C, strain MRC1 (second series), hits give low values
[30] = locus YDR363W, strain ESC2, hits give low values
[31] = locus YER002W, strain NOP16, hits give low values
[32] = locus YNL175C, strain NOP13, hits give low values
[33] = locus YNL197C, strain WHI3, hits give low values
[34] = locus YNL224C, strain SQS1, hits give low values
[35] = locus YOR083W, strain WHI5 (second series), hits give low values

**Q.** For `Cc1cc(C)c(CSCCNC(=O)Nc2ccc(F)cc2F)c(C)c1`, which normalized growth [1] is on record?
**A.** The normalized growth was 1.02.

**Q.** What about the normalized growth [2] of the same compound?
**A.** Its normalized growth is 1.01.

**Q.** What about the normalized growth (locus YCL061C, strain MRC1, hits give low values) of the same compound?
**A.** The normalized growth was 1.03.

**Q.** And the normalized growth [3]?
**A.** The normalized growth was 1.03.

**Q.** And the normalized growth (locus YDL134C, strain PPH21, hits give low values)?
**A.** Its normalized growth is 1.01.

**Q.** What about the normalized growth [4] of the same compound?
**A.** The normalized growth was 0.942.

**Q.** What about the normalized growth [5] of the same compound?
**A.** The normalized growth was 1.01.

**Q.** And the normalized growth [6]?
**A.** The normalized growth was 1.03.

**Q.** What about the normalized growth [7] of the same compound?
**A.** Its normalized growth is 1.02.

**Q.** And the normalized growth [8]?
**A.** Its normalized growth is 1.08.

**Q.** What about the normalized growth [9] of the same compound?
**A.** The normalized growth was 1.02.

**Q.** And the normalized growth (locus YJL187C, strain SWE1, hits give low values)?
**A.** The normalized growth was 1.03.

**Q.** What about the normalized growth [10] of the same compound?
**A.** The normalized growth was 1.02.

**Q.** What about the normalized growth [11] of the same compound?
**A.** The normalized growth was 1.03.

**Q.** And the normalized growth [12]?
**A.** The normalized growth was 1.02.

**Q.** And the normalized growth [13]?
**A.** The normalized growth was 1.05.

**Q.** And the normalized growth [14]?
**A.** The normalized growth was 1.02.

**Q.** What about the normalized growth [15] of the same compound?
**A.** The normalized growth was 1.28 [resistant] (active).

**Q.** What about the normalized growth [16] of the same compound?
**A.** The normalized growth was 1.03.

**Q.** And the normalized growth [17]?
**A.** The normalized growth was 1.04.

**Q.** What about the normalized growth [18] of the same compound?
**A.** The normalized growth was 1.01.

**Q.** And the normalized growth [19]?
**A.** The normalized growth was 0.937.

**Q.** And the normalized growth [20]?
**A.** Its normalized growth is 1.29.

**Q.** What about the normalized growth [21] of the same compound?
**A.** Its normalized growth is 1.01.

**Q.** And the normalized growth [22]?
**A.** Its normalized growth is 1.03.

**Q.** What about the normalized growth [23] of the same compound?
**A.** Its normalized growth is 1.02.

**Q.** And the normalized growth [24]?
**A.** Its normalized growth is 1.04.

**Q.** What about the normalized growth (locus YOL006C, strain TOP1, hits give low values) of the same compound?
**A.** The normalized growth was 1.18.

**Q.** What about the normalized growth [25] of the same compound?
**A.** The normalized growth was 0.908.

**Q.** What about the normalized growth [26] of the same compound?
**A.** Its normalized growth is 1.13.

**Q.** What about the normalized growth [27] of the same compound?
**A.** The normalized growth was 1.11.

**Q.** For `CSc1nsc(SC)c1C(=O)NC(=O)Nc1ccc(F)cc1F`, which normalized growth [1] is on record?
**A.** The normalized growth was 1.01.

**Q.** And the normalized growth [2]?
**A.** The normalized growth was 1.01.

**Q.** What about the normalized growth [3] of the same compound?
**A.** Its normalized growth is 1.04.

**Q.** And the normalized growth [4]?
**A.** Its normalized growth is 1.04.

**Q.** What about the normalized growth [5] of the same compound?
**A.** The normalized growth was 1.01.

**Q.** And the normalized growth [6]?
**A.** The normalized growth was 1.01.

**Q.** What about the normalized growth [7] of the same compound?
**A.** The normalized growth was 1.02.

**Q.** What about the normalized growth [8] of the same compound?
**A.** The normalized growth was 1.1.

**Q.** What about the normalized growth [9] of the same compound?
**A.** Its normalized growth is 1.02.

**Q.** And the normalized growth [10]?
**A.** Its normalized growth is 1.01.

**Q.** And the normalized growth [11]?
**A.** Its normalized growth is 1.01.

**Q.** What about the normalized growth [12] of the same compound?
**A.** The normalized growth was 1.02.

**Q.** And the normalized growth [13]?
**A.** Its normalized growth is 1.03.

**Q.** What about the normalized growth [14] of the same compound?
**A.** The normalized growth was 1.

**Q.** What about the normalized growth [15] of the same compound?
**A.** Its normalized growth is 1.02.

**Q.** What about the normalized growth [16] of the same compound?
**A.** The normalized growth was 1.

**Q.** What about the normalized growth [17] of the same compound?
**A.** Its normalized growth is 1.08.

**Q.** What about the normalized growth [18] of the same compound?
**A.** Its normalized growth is 1.

**Q.** And the normalized growth [19]?
**A.** The normalized growth was 0.993.

**Q.** What about the normalized growth [21] of the same compound?
**A.** Its normalized growth is 1.01.

**Q.** What about the normalized growth [22] of the same compound?
**A.** Its normalized growth is 1.04.

**Q.** What about the normalized growth [23] of the same compound?
**A.** The normalized growth was 1.02.

**Q.** What about the normalized growth [24] of the same compound?
**A.** Its normalized growth is 1.03.

**Q.** And the normalized growth [25]?
**A.** Its normalized growth is 1.08.

**Q.** What about the normalized growth [26] of the same compound?
**A.** Its normalized growth is 1.07.

**Q.** What about the normalized growth [27] of the same compound?
**A.** The normalized growth was 1.07.

**Q.** Which results are given for `CN1CC(C(=O)NC2(C)OC3(O)C4CCCN4C(=O)C(Cc4ccccc4)N3C2=O)CC2c3cccc4[nH]cc(c34)CC21` (stereo not given)?
**A.** normalized growth [28]: 0.995; normalized growth [29]: 0.992; normalized growth [4]: 0.99; normalized growth [30]: 0.974; normalized growth [31]: 0.988; normalized growth [19]: 0.987; normalized growth [20]: 0.965; normalized growth (locus YNL128W, strain TEP1, hits give low values): 0.994; normalized growth [32]: 1.01; normalized growth [33]: 0.985; normalized growth [34]: 1; normalized growth [35]: 0.98; normalized growth [25]: 0.905; normalized growth [26]: 0.995

**Q.** Which normalized growth [1] does the source give for `CC(C)[C@@]1(NC(=O)[C@@H]2C[C@@H]3c4cccc5[nH]cc(c45)C[C@H]3N(C)C2)O[C@@]2(O)[C@@H]3CCCN3C(=O)[C@H](Cc3ccccc3)N2C1=O` here?
**A.** The normalized growth was 0.941.

**Q.** What about the normalized growth [28] of the same compound?
**A.** Its normalized growth is 0.972.

**Q.** What about the normalized growth [29] of the same compound?
**A.** The normalized growth was 0.974.

**Q.** And the normalized growth [30]?
**A.** The normalized growth was 0.945.

**Q.** And the normalized growth [31]?
**A.** Its normalized growth is 0.981.

**Q.** What about the normalized growth [6] of the same compound?
**A.** Its normalized growth is 0.996.

**Q.** What about the normalized growth [20] of the same compound?
**A.** Its normalized growth is 0.985.

**Q.** And the normalized growth [32]?
**A.** The normalized growth was 0.987.

**Q.** And the normalized growth [33]?
**A.** Its normalized growth is 1.02.

**Q.** And the normalized growth [34]?
**A.** The normalized growth was 1.

**Q.** What about the normalized growth [23] of the same compound?
**A.** Its normalized growth is 0.924.

**Q.** What about the normalized growth [35] of the same compound?
**A.** The normalized growth was 1.

**Q.** And the normalized growth [25]?
**A.** Its normalized growth is 0.91.

**Q.** What about the normalized growth [26] of the same compound?
**A.** Its normalized growth is 0.985.
